# This is a sample that favours compounds with a hit; in the whole collection about 2.8% have one here.
# bovine MsrA act: bovine MsrA enzyme activators, primary screen, biochemical, absorbance, HTS | activation, % at 10.6 µM | Methionine sulfoxide reductase A (Bos taurus) | 360,000 tested, 0.3% active | purified bovine MsrA, absorbance read-out; in the data active = activation above about 7.5%;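 note: 0% = vehicle and 100% = reference activator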
# SMARCA2 act: SMARCA2 (BRM) function activators, primary screen, cell-based, luminescence, high throughput. activation, % at 9.1 µM. MG213 cells, MMTV-luciferase reporter, dexamethasone, overnight. 370,000 tested, 1% active. AID 652017, 2013; in the data active = activation above about 7.8%;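 note: 0% = vehicle wells and 100% = reference activator wells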
# proKLK7 act: proKLK7 zymogen activators, primary screen, biochemical, fluorescence intensity; purified proKLK7, EDANS-DABCYL substrate fluorescence; 100% is mature enzyme control, 0% vehicle; AID 652039, 2013; 370,000 tested, 0.9% active; activation, % at 7 µM; Kallikrein-7 (Homo sapiens), P49862;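 active = activation above the mean of all tested compounds plus 3 SD, computed per campaign excluding outliers beyond control limits, cut at about 13% in these data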
# Target sequence (P49862 whole entry, looked up): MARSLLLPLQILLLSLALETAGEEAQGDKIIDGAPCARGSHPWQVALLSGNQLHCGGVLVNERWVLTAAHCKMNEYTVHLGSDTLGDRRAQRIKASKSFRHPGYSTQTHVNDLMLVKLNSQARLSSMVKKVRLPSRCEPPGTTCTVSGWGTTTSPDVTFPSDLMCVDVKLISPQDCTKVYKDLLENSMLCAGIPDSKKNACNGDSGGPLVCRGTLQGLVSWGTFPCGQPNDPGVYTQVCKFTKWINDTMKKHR
# MsrA inhibitor: bovine MsrA enzyme inhibitors, primary screen, biochemical, absorbance, HTS; Methionine sulfoxide reductase A (Bos taurus); purified bovine MsrA, absorbance read-out; inhibition, % at 15.5 µM; 360,000 tested, 0.75% active; AID 651718, 2012; in the data active = inhibition above about 4.5%;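 note: 0% = vehicle wells with enzyme and 100% = reference inhibitor wells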
# MsrA activ conf: bovine MsrA activators, retest, confirmation, biochemical, absorbance, HTS | purified bovine MsrA, absorbance read-out | shares compounds with bovine MsrA act | AID 602270, 2012 | activation, % at 10.6 µM | 1,000 tested, 12% active; in the data active = activation above about 4%;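 note: enzyme coupled to thioredoxin and thioredoxin reductase with NADPH; 0% = vehicle wells and 100% = reference activator wells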
# * hit, by the source's call; . = no result given.
SMILES,bovine MsrA act,SMARCA2 act,proKLK7 act,MsrA inhibitor,MsrA activ conf
N/C(=N\NS(=O)(=O)c1ccc(Cl)cc1)c1ccccn1,-2,-3,0,2,.
Cn1c(-c2ccc(Cl)cc2)cnc1N,-7,-3,1,0,.
Cc1cc2ccccn2c1C(=O)Nc1ccc(Cl)cc1,-2,5,-16,1,.
O=C(CCNS(=O)(=O)c1cccc2nonc12)Nc1ccc(Cl)cc1,13*,0,0,0,1
O=C1C(=O)c2c(ccc3ccccc23)-c2ccccc21,12*,-2,0,0,8.2*
O=C(CSc1nc2cc(Cl)ccc2s1)c1cc2ccccc2o1,9.9*,-3,0,2,-2
Cc1ccc(OCCN2CCC2(C)C(=O)NCc2ccc(C(F)(F)F)cc2)cc1 (configuration not stated),-8,-3,0,-1,.
CCc1nnc(N/N=C/c2ccc(-c3ccc([N+](=O)[O-])cc3)o2)n1N,8.4*,3,1,1,0
CCOC(=O)C1=CCN(S(C)(=O)=O)C1c1ccc(Cl)cc1 (configuration not stated),.,3,-1,0,.
CCC(NC(=O)CN1CCN(c2cccc(OC)c2)CC1)c1ccccc1 (configuration not stated),.,-4,0,.,.
C/C(=N/NC(=O)Cc1c(C)[nH][nH]c1=O)c1ccc(O)cc1,-9,-3,0,0,.
COc1ccccc1C=NNC(=O)CSc1nc2ccccc2n1Cc1ccc(Cl)cc1,.,-3,-1,.,.
CCC1(C)NC(C(=O)O)Cc2c1[nH]c1ccccc21 (configuration not stated),3,-4,0,0,.
CC1=C(C(=O)OC(C)C)C(c2cccc(F)c2)N2C(=O)C(C)SC2=N1 (configuration not stated),9.8*,-1,0,1,0
CC(C)OC(=O)c1sc2nc(-c3ccccc3)ccc2c1N,8.8*,-2,-3,1,0
CC(C)Cn1[nH]c2c3c(ccc2c1=O)C(=O)c1ccccc1C3=O,7.8*,.,.,.,3
c1ccc(-c2nc3ccccc3c3nncn23)cc1,-4,1,0,0,.
CC1NC(=O)c2ccccc2-n2c1nc1ccc(F)cc1c2=O (configuration not stated),-1,1,0,-1,.
C[C@H](O)[C@@H]1CN2CCc3c([nH]c4c(-c5ccccc5)cccc34)[C@@H]2C[C@@H]1N(C)C(=S)NCCc1ccccc1,.,-1,1,-1,.
CN(Cc1ccccc1)C(=O)c1csc([C@@H]2O[C@H](CO)[C@H](O)[C@H](O)[C@H]2O)n1,14*,-2,-1,0,-1
CC(=O)NC(c1cccc(F)c1)c1nc(-c2cnn(C)c2)cs1 (configuration not stated),-10,-1,0,0,.
O=C(NCC1CCCO1)c1cc2n(n1)C(C(F)(F)F)CC(c1ccc(Br)cc1)N2 (configuration not stated),11*,0,0,1,-1
Oc1c(Cl)cc(Oc2cc(Cl)c(O)c(CN3CCOCC3)c2)cc1CN1CCOCC1,8.7*,3,0,0,-1
Cc1ccc(-c2noc(COc3ccccc3C)n2)cc1,8.1*,2,0,1,-3
CCOC(=O)/C(C#N)=C/c1ccc(N2CCN(C)CC2)cc1,1,2,0,3,.
SMILES,bovine MsrA act,SMARCA2 act,proKLK7 act,MsrA inhibitor,MsrA activ conf
Nn1c(SCC(=O)Nc2ccccc2-c2ccccc2)nnc1-c1cc(-c2ccc(Cl)cc2)n[nH]1,.,-7,-1,.,.
CC1=C(C)CS(=O)N(c2ccc(S(N)(=O)=O)cc2)C1 (configuration not stated),7.8*,4,1,-1,-3
Nc1ncnc2c1ncn2[C@@H]1O[C@H](CNCc2ccc(OCc3ccccc3)cc2)[C@@H](O)[C@H]1O,7.7*,-2,1,1,4.3*
O=C(COC(=O)C1(c2ccc(Cl)cc2)CCCC1)Nc1ncc(C(F)(F)F)cc1Cl,8.8*,-2,0,0,3
CN(C)S(=O)(=O)c1ccc(Cl)c(NC(=O)COC(=O)CNS(=O)(=O)c2c(F)cccc2F)c1,8.8*,0,-1,0,1
Cc1ccc(S(=O)(=O)N2CCC(C(=O)OCC(=O)N3CCc4ccccc43)CC2)cc1,8.4*,-1,0,-1,0
CC1C(c2ccccc2)OCCN1C(=S)NC(=O)c1ccccc1 (configuration not stated),-3,-3,0,-1,.
O=c1[nH]c(CN2CCN(CCO)CC2)nc2ccccc12,8.9*,-2,0,1,0
CN(C(=O)c1ccc(NC(=O)Cc2ccc(NC(=O)C3CCN(S(=O)(=O)c4cccc([N+](=O)[O-])c4)CC3)cc2)cc1)C1CCCC1,-5,-4,0,1,.
CCOC(=O)[C@]12CCC=C1N(Cc1ccc(Cl)cc1Cl)C(=O)[C@H](CC(=O)NCc1cccs1)C2,-3,-6,1,1,.
NS(=O)(=O)c1ccc(NC(=O)NC2CC(=O)N(c3ccc4c(c3)OCCO4)C2)cc1 (configuration not stated),11*,3,0,0,-2
CCOC(=O)COc1ccc2c3c(c(=O)oc2c1)CCCC3,-2,-1,3,0,.
CC1(Cc2ccc(F)cc2)C(=O)Nc2ccc(-c3cccnc3)cc21 (configuration not stated),-2,-6,0,0,.
CC1CC(C(F)(F)F)n2ncnc2N1 (configuration not stated),9.2*,-3,0,0,1
NC1=NC(=O)C(=Cc2ccccc2)S1,-11,0,0,4,.
O=C(O)c1cn(-c2ccccc2)nc1-c1ccc(F)cc1,-4,-1,0,-1,.
CCOC(=O)C1=C(C)NC2=C(C(=O)CCC2)C1c1ccc(O)c(OCC)c1 (configuration not stated),-5,1,1,0,.
CCOc1ccccc1-c1nc(-c2ccncc2)no1,8.4*,0,0,-1,-1
Cc1cc(C)n2nc(-c3ccccc3)cc2n1,-13,3,0,2,.
COc1cccc(-c2cc(NC=O)c3ncc(-c4ccc(C(C)=O)cc4)n3c2)c1,-2,-2,-6,2,.
CC1(c2nnnn2Cc2ccccc2)CN(S(C)(=O)=O)CC(=O)N1Cc1cccs1 (configuration not stated),.,-2,0,.,.
COc1ccc(NC(=O)c2ccc([N+](=O)[O-])cc2[N+](=O)[O-])c(OC)c1,11*,-4,0,2,1
O=C(C1CC(=O)N(c2ccc3c(c2)OCCO3)C1)N1CCN(c2ccccc2)CC1 (configuration not stated),9.4*,-5,0,0,0

# Source: PubChem
